Screens: PubChem BioAssay, The Scripps Research Institute Molecular Screening Center
SMARCA2 activ – activators of SMARCA2 function; MG213 cells, MMTV-luciferase reporter, dexamethasone, overnight; activation, % at 9.1 µM; 1% of 370,000 active; AID 652017; in the data active = activation above about 7.8%;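 note: 0% = vehicle wells and 100% = reference activator wells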
ssDAF12 agonist – S. stercoralis DAF-12 activation, primary screen; HEK293 ssDAF-12/GRIP1 lit1-tk-luc reporter, luminescence; % of 3 µM dafachronic acid response; activation, % at 6.8 µM; 1% of 370,000 active; AID 652126;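 active = activation above the mean over all tested compounds plus 3 SD, cut at about 0.9% in these data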;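 note: 0% = DMSO-only wells and 100% = 3 µM delta7-dafachronic acid wells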
hcDAF12 agonist – activators of H. contortus DAF-12 nuclear receptor; HEK293 hcDAF-12 lit1-tk-luc reporter, luminescence; 0% DMSO, 100% Δ7-dafachronic acid; activation, % at 6.8 µM; 1.4% of 370,000 active;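 active = activation above the mean of all tested compounds plus 3 SD, cut at about 5.5% in these data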;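 note: 100% = response to 3 µM Δ7-dafachronic acid high control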
DAX1 inh-1 – blocks DAX1 repression of SF-1 activated StAR promoter; HEK293T StAR-luciferase reporter, SF-1/DAX-1 repression relief; inhibition, % at 6.8 µM; 1.1% of 370,000 active; AID 652010;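 active = inhibition above the mean over all tested compounds plus 3 SD, cut at about 3.6% in these data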;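 note: 0% = DAX-1 cells with DMSO and 100% = cells lacking DAX-1 with DMSO; higher inhibition means more luminescence from relief of DAX-1 repression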
DAX1 inh-2 – inhibits human nuclear receptor DAX1; AID 504766; HEK293 Gal4-DAX1 luciferase reporter, luminescence; inhibition, % at 6.75 µM; 0.99% of 340,000 active; P51843;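 active = inhibition above the mean over all tested compounds plus 3 SD, cut at about 4.2% in these data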;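 note: 0% = DAX1-transfected cells with DMSO and 100% = empty-vector control cells with DMSO; inhibition shows as a rise in luminescence from relieved DAX1 repression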
Target sequence (P51843 207-470 limits assumed): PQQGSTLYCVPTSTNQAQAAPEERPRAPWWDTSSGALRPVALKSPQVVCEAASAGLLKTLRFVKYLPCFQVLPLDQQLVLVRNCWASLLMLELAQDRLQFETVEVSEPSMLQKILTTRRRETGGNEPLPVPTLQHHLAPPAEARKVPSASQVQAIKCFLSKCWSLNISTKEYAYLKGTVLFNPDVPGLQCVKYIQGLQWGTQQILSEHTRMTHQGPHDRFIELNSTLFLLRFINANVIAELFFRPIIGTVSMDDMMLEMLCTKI
hgDAF12 agonist – agonists of H. glycines DAF-12 nuclear receptor; HEK293 GAL4-hgDAF12 UAS-luciferase reporter, agonist luminescence; normalized to butyrate control; activation, % at 6.8 µM; 1.8% of 370,000 active; AID 687014;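 active = activation above a cutoff set at the mean of all screened compounds plus 3 SD, cut at about 10% in these data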;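 note: 0% = DMSO wells and 100% = sodium butyrate wells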
DAX1 inh confirm – NR0B1 (human) inhibition, confirmation. shares compounds with DAX1 inh-1. HEK293T StAR-promoter luciferase reporter, SF-1/DAX-1 repression. inhibition, % at 6.8 µM. 87% of 2,400 active. AID 652134;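 active = inhibition above the average of every tested compound plus 3 SD, cut at about 3.8% in these data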;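 note: 0% = DAX-1 cells with DMSO and 100% = no DAX-1 control cells with DMSO; active compounds raise luminescence by relieving repression of the StAR reporter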
Target sequence (P51843 whole entry, looked up): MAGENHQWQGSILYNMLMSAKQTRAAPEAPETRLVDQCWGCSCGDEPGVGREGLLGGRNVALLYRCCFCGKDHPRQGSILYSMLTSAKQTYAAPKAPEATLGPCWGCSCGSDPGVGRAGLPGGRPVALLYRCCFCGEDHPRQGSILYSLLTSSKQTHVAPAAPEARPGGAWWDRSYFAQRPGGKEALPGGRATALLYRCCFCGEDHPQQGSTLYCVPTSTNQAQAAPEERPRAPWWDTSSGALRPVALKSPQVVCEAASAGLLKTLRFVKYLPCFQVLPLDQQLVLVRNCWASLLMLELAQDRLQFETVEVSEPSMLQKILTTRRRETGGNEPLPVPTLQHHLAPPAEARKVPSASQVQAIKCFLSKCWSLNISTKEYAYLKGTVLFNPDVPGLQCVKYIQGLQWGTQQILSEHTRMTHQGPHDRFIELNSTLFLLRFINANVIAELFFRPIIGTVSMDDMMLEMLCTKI
SF1 AF2mut Luc – nonselective inhibitor or artifact in SF-1 mutant DAX1 counter-screen; shares compounds with DAX1 inh-1; HEK293 StAR-luciferase, SF-1 AF2 mutant, luminescence; inhibition, % at 6.8 µM; 78% of 2,400 active; AID 652136;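 active = inhibition above the mean of all tested compounds plus 3 SD, cut at about 3% in these data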;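 note: 0% = DAX-1 transfected cells with DMSO and 100% = cells without DAX-1 with DMSO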
SMARCA2 conf – confirmation of SMARCA2 (BRM) function activators. AID 652260. shares compounds with SMARCA2 activ. activation, % at 9.1 µM. 30% of 3,500 active. MG213 cells, MMTV-luciferase with dexamethasone, luminescence, overnight; MG213 cells expressing E1A, Rb sequestered; DMSO wells 0%, reference activator 100%;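 active = activation above its plate's cutoff, the mean activation of tested wells plus 3 SD, cut at about 7.9% in these data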
VP16 Luc act – counter-screen for SMARCA2 activators: GAL4-VP16 luciferase reporter activation; AID 686939; activation, % at 9.1 µM; shares compounds with SMARCA2 activ; HEK293 GAL4-VP16 pG5luc reporter, luciferase luminescence; scaled: DMSO wells 0%, SAHA wells 100%; 41% of 3,500 active;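 active = activation above the solvent-only control well mean plus 3 SD, averaged across control plates, cut at about 5.2% in these data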
LXR ag – counter-screen for hcDAF-12 agonists: agonists of human LXR-beta; activation, % at 6.8 µM; HEK293 Gal4-LXR tk-luc reporter, luminescence, 24 h; normalized: DMSO 0%, positive control 100%; AID 743027; shares compounds with hcDAF12 agonist; 3,400 tested, under 10 active;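 active = mean percent activation of the reporter above a cutoff set as the average over tested compounds plus their standard deviation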
hcDAF12 ag – confirmation of H. contortus DAF-12 agonists; shares compounds with hcDAF12 agonist; 61% of 3,400 active; activation, % at 6.8 µM; HEK293 hcDAF-12 lit1-tk-luc reporter, luminescence; % of Δ7-dafachronic acid response;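 active = mean activation across triplicate tests above the threshold derived from the earlier primary screen, cut at about 5.5% in these data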;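 note: 0% = DMSO only wells and 100% = 3 µM Δ7-dafachronic acid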
hgDAF12 ag – confirmation of H. glycines DAF-12 agonists | 80% of 3,300 active | activation, % at 6.8 µM | shares compounds with hgDAF12 agonist | HEK293 GAL4-hgDAF12 luciferase reporter, agonist mode; percent of butyrate response;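 active = mean activation over triplicate wells above the hit cutoff derived from the earlier primary screen, cut at about 11% in these data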;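 note: 0% = DMSO low control and 100% = 2 mM sodium butyrate high control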
LXR ag 2 – activates human LXR-beta, counter-screen for DAF-12 agonists. shares compounds with hgDAF12 agonist. HEK293 Gal4-LXR luciferase reporter, 24 h. activation, % at 6.8 µM. 3,300 tested, under 10 active;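 active = mean activation of the triplicate above a set limit carried over from the primary screen, none filed active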
* = called active by the depositor. Compounds with a hit are over-represented: about 4.8% of the library has one in this group of screens.

CC1(C)CC(=O)C=C(c2ccccc2F)C1=O was read as SMARCA2 activ 1, ssDAF12 agonist -1, hcDAF12 agonist 0, DAX1 inh-1 1 and hgDAF12 agonist 0.
For Cc1ccc(C(C#N)=Cc2ccc3c(c2)OCO3)cc1 the results were SMARCA2 activ 14*, ssDAF12 agonist 1, hcDAF12 agonist 5, DAX1 inh-1 6.8*, DAX1 inh-2 4, hgDAF12 agonist 18*, DAX1 inh confirm 11*, SF1 AF2mut Luc 5.0*, SMARCA2 conf 2, VP16 Luc act 11*, hgDAF12 ag 21* and LXR ag 2 1.
For CCOC(=O)[C@@]12CCC3=C1N(CCC3)C(=O)[C@H](CC(=O)N1CCCCC1)C2 the results were SMARCA2 activ -2, ssDAF12 agonist -1, hcDAF12 agonist -1, DAX1 inh-1 -1 and hgDAF12 agonist -3.
For CCCc1nc2ccc(C(=O)OC)cn2c1Cc1ccccc1C(F)(F)F the results were SMARCA2 activ -3, ssDAF12 agonist 0, hcDAF12 agonist 0, DAX1 inh-1 1 and hgDAF12 agonist 0.
O=C(NCCc1ccccc1)C1CCC(Cn2c(=O)c3ccccc3n(Cc3cccc(F)c3)c2=O)CC1 (configuration not stated) was read as SMARCA2 activ -1, ssDAF12 agonist 0, hcDAF12 agonist 5, DAX1 inh-1 0, DAX1 inh-2 1 and hgDAF12 agonist 1.
Screening Nc1ccc(N=Nc2ccc(O)cc2)c(N)n1 returned SMARCA2 activ 0, ssDAF12 agonist 0, hcDAF12 agonist 0, DAX1 inh-1 -2, DAX1 inh-2 -2 and hgDAF12 agonist 1.
CCc1cc(C(=O)Nc2ncccc2O)sc1C was read as SMARCA2 activ 3, ssDAF12 agonist 1, hcDAF12 agonist 6.4*, DAX1 inh-1 20*, DAX1 inh-2 -1, hgDAF12 agonist 20*, DAX1 inh confirm 21*, SF1 AF2mut Luc 9.0*, hgDAF12 ag 25* and LXR ag 2 1.
Screening CC(=O)Oc1ccc2c(=O)c(-c3ccccc3)coc2c1 returned SMARCA2 activ 10*, ssDAF12 agonist -1, hcDAF12 agonist 2, DAX1 inh-1 5.9*, DAX1 inh-2 0, hgDAF12 agonist 13*, DAX1 inh confirm 6.5*, SF1 AF2mut Luc 4.0*, SMARCA2 conf 3, VP16 Luc act 5.6*, hgDAF12 ag 10 and LXR ag 2 0.
Screening O=C(Nc1ccc(-c2nc3cccnc3s2)cc1)c1ccco1 returned SMARCA2 activ 8.2*, ssDAF12 agonist 2.0*, hcDAF12 agonist 6.4*, DAX1 inh-1 8.9*, DAX1 inh-2 1, hgDAF12 agonist 19*, DAX1 inh confirm 17*, SF1 AF2mut Luc 8.4*, SMARCA2 conf 4, VP16 Luc act 10*, hgDAF12 ag 18* and LXR ag 2 1.
For CCC(=O)Nc1cc2c(cc1Cl)-c1ccccc1C2 the results were SMARCA2 activ 9.5*, ssDAF12 agonist 0, hcDAF12 agonist 5.8*, DAX1 inh-1 3, DAX1 inh-2 1, hgDAF12 agonist 18*, SMARCA2 conf 3, VP16 Luc act 5, hgDAF12 ag 17* and LXR ag 2 0.
Screening c1ccc2oc(-c3csc(NCC4CCCO4)n3)cc2c1 (configuration not stated) returned SMARCA2 activ 0, ssDAF12 agonist 1.1*, hcDAF12 agonist 4, DAX1 inh-1 10*, DAX1 inh-2 1, hgDAF12 agonist 15*, DAX1 inh confirm 12*, SF1 AF2mut Luc 7.0*, hgDAF12 ag 15* and LXR ag 2 1.
Screening COC(=O)[C@H](C(C)C)N(CCCc1cn(Cc2ccc(C)cc2)nn1)S(=O)(=O)c1ccc(F)cc1Br returned SMARCA2 activ -2, ssDAF12 agonist -2, hcDAF12 agonist -2, DAX1 inh-1 -2 and hgDAF12 agonist -6.
For COc1ccc(N=C2C(=Nc3ccc(OC)cc3)N(c3ccccc3)C(=S)N2C(=O)c2ccc(Cl)cc2)cc1 the results were SMARCA2 activ 5, ssDAF12 agonist 0, hcDAF12 agonist 4, DAX1 inh-1 4.5*, DAX1 inh-2 0, hgDAF12 agonist 15*, DAX1 inh confirm 6.0*, SF1 AF2mut Luc 5.8*, hgDAF12 ag 18* and LXR ag 2 1.
Cc1ccn2c(c1)nc(=S)n2C(=O)c1ccccc1 was read as SMARCA2 activ 5, ssDAF12 agonist 1, hcDAF12 agonist 6.7*, DAX1 inh-1 6.5*, DAX1 inh-2 4.5*, hgDAF12 agonist 15*, DAX1 inh confirm 8.0*, SF1 AF2mut Luc 1, LXR ag 1, hcDAF12 ag 12*, hgDAF12 ag 11* and LXR ag 2 1.
Cn1c(=N)n(CC(=O)c2cccs2)c2ccccc21 was read as SMARCA2 activ 2, ssDAF12 agonist 1, hcDAF12 agonist 15*, DAX1 inh-1 6.0*, DAX1 inh-2 4, hgDAF12 agonist 17*, DAX1 inh confirm 4.3*, SF1 AF2mut Luc 4.0*, LXR ag 1, hcDAF12 ag 9.5*, hgDAF12 ag 13* and LXR ag 2 0.
